Test results as given in PubChem BioAssay (EPA / NIEHS).
Where “and” joins values, the source holds several entries; their conditions need not be identical. Identical values can stand only once. Some structures have more than one record in an assay (separate samples or runs), and their calls can disagree. Calls of active or inactive are those of the source. Rule for the calls: active = hit-call score of the fitted dose curve at least 0.9, where 1 is the maximum; inactive = score below 0.9.

assay: ATG_DR4_LXR_CIS: Attagene CIS-FACTORIAL HepG2 Assay for human Liver X Receptor (LXR), DR4 submotif (AID 2282929); details: HepG2 Attagene DR4 cis-reporter, mRNA transcription; actives raise or lower the signal
Experimental: ATG_CIS is a cell-based, multiplexed-readout assay that uses HepG2, a human liver cell line, with measurements taken at 24 hours after chemical dosing in a 24-well plate.ATG_DR4_LXR_CIS is one of 52 assay component(s) measured or calculated from the ATG_CIS assay. It is designed to make measurements of mRNA induction, a form of inducible reporter, as detected with fluorescence intensity signals by Reverse transcription polymerase chain reaction (RT-PCR) and Capillary electrophoresis technology.Data from the assay component ATG_DR4_LXR_CIS was analyzed into 1 assay endpoint. This assay endpoint, ATG_DR4_LXR_CIS, was analyzed with bidirectional fitting relative to DMSO as the negative control and baseline of activity. Using a type of inducible reporter, measures of mRNA for gain or loss-of-signal activity can be used to understand the reporter gene at the transcription factor-level as they relate to the gene NR1H2 and NR1H3. Furthermore, this assay endpoint can be referred to as a primary readout, because this assay has produced multiple assay endpoints where this one serves a reporter gene function. To generalize the intended target to other relatable targets, this assay endpoint is annotated to the nuclear receptor intended target family, where the subfamily is non-steroidal.
Human liver HepG2 cells are transiently transfected with multiple reporter transcription units (MRTUs) in 6-well plates using FuGene 6 reagent (Roche; 3 ml FuGene/1 mg DNA). The MRTU constructs are regulated by a cis-regulating element (promoter). […] A major difference between the CIS and TRANS system is that in CIS activities of endogenous TFs are measured, whereas the TRANS assay evaluates changes in activities of exogenous, chimeric NR-Gal4 proteins. […] At the end of 24 hour incubation, total RNA was isolated using TriZol reagent (Invitrogen). The isolated RNA is then reverse-transcribed using oligo(dT) primer and Mo-MLV reverse transcriptase (Invitrogen) with DNAse I (Ambion) treatment for 30 min. The one-tenth of the produced cDNA was amplified by PCR using Taq DNA polymerase (Invitrogen) and two reporter sequence-specific primers. The PCR products were fluorescently labeled by primer extension with 6-arboxyfluorescein (6-FAM) 5'-labeled reporter sequence-specific primer (2 min at 95 C, 20 s at 68 C and 10 min at 72 C) and these products were digested with 5U of HpaI (New England Biolabs) for 2h at 37 C. The fragments were purified using Qiaquick PCR columns (Qiagen), analyzed on an ABI 3130xL genetic analyzer (Applied Biosystems) with peak positions identified by using a set of X-rhodamine (ROX)-labeled MapMarker1000 molecular weight standards (BioVentures). The raw capillary electrophoresis data was processed using Attagraph software (Attagene).

| Compound | outcome | AC50 |
| --- | --- | --- |
| CCC(C)(NC(=O)c1cc(Cl)c(C)c(Cl)c1)C(=O)CCl (stereo not given) | inactive |  |
| CC[C@H](C)[C@H]1O[C@]2(C=C[C@@H]1C)C[C@@H]1C[C@@H](C/C=C(\C)[C@@H](O[C@H]3C[C@H](OC)[C@@H](O[C@H]4C[C@H](OC)[C@@H](O)[C@H](C)O4)[C@H](C)O3)[C@@H](C)/C=C/C=C3\CO[C@@H]4[C@H](O)C(C)=C[C@@H](C(=O)O1)[C@]34O)O2 (tested in a mixture with another compound) |  | 1.75 µM (active) |
| CCOCN(C(=O)CCl)c1c(C)cccc1CC | inactive |  |
| Cc1cc(C)nc(NC(=O)NS(=O)(=O)c2ccccc2C(=O)OC2COC2)n1 | inactive |  |
| O=S1OCC2C(CO1)C1(Cl)C(Cl)=C(Cl)C2(Cl)C1(Cl)Cl (stereo not given) | inactive |  |
| COP(=O)(OC)OC=C(Cl)Cl | inactive |  |
| COC(=O)c1ccccc1S(=O)(=O)NC(=O)N(C)c1nc(C)nc(OC)n1 | inactive |  |
| Clc1ccccc1-c1nnc(-c2ccccc2Cl)nn1 | inactive |  |
| CN1CSC(=S)N(C)C1 | inactive |  |
| COP(=S)(OC)Oc1ccc([N+](=O)[O-])cc1 | inactive |  |
| COc1nn(CSP(=S)(OC)OC)c(=O)s1 | inactive |  |
| Oc1ccc(Cl)cc1Cc1ccccc1 | inactive | 11.2 µM (active) and 14.2 µM (active) and 13.4 µM (active) |
| Cc1[nH]c(=O)n(C(C)(C)C)c(=O)c1Cl | inactive |  |
| CCCN(CCC)c1c([N+](=O)[O-])cc(C(F)(F)F)cc1[N+](=O)[O-] |  | 24.1 µM (active) |
| COC(=O)c1ccccc1S(=O)(=O)NC(=O)Nc1nc(C)nc(OC)n1 | inactive |  |
| COP(=S)(OC)Oc1ccc(SC)c(C)c1 |  | 29.2 µM (active) |
| Oc1cc(Cl)ccc1Oc1ccc(Cl)cc1Cl | inactive | 17.6 µM (active) [middle of 4 runs] |
| N#CN | inactive |  |
| O=C(NC(=O)c1c(F)cccc1F)Nc1ccc(OC(F)(F)C(F)OC(F)(F)F)c(Cl)c1 (stereo not given) | inactive |  |

| Compound | outcome | AC50 |
| --- | --- | --- |
| O=C(Nc1ccccc1)Nc1cnns1 |  | 82.7 µM (active) |
| CCC(C)(C)C(=O)OC1=C(c2ccc(Cl)cc2Cl)C(=O)OC12CCCCC2 | inactive |  |
| CC1(C)C(C=C(Cl)Cl)C1C(=O)OC(C#N)c1ccc(F)c(Oc2ccccc2)c1 (stereo not given) |  | 14.4 µM (active) |
| N#Cc1c(Cl)c(Cl)c(Cl)c(C#N)c1Cl | inactive |  |
| CNC(=O)/C=C(\C)OP(=O)(OC)OC | inactive |  |
| ClC1C(Cl)C(Cl)C(Cl)C(Cl)C1Cl (stereo not given) | inactive | 116 µM (active) and 21.7 µM (active) |
| O=[N+]([O-])/N=C1\NCCN1Cc1ccc(Cl)nc1 | inactive |  |
| CCCN(CCOc1c(Cl)cc(Cl)cc1Cl)C(=O)n1ccnc1 | inactive |  |
| CNC(=O)Oc1cccc(N=CN(C)C)c1 | inactive |  |
| OCCOc1ccccc1 | inactive |  |
| CC(C)(C)C(O)/C(=C\c1ccc(Cl)cc1Cl)n1cncn1 (stereo not given) | inactive |  |
| CNC(=O)Oc1ccccc1OC(C)C | inactive |  |
| CCOC1Oc2ccc(OS(C)(=O)=O)cc2C1(C)C (stereo not given) | inactive |  |
| CC(C)OC(=O)Nc1cccc(Cl)c1 | inactive |  |
| O=[N+]([O-])c1c(Cl)c(Cl)c(Cl)c(Cl)c1Cl | inactive |  |
| CNC(=O)CSP(=S)(OC)OC | inactive |  |
| C[C@H]1[C@H](c2ccc(Cl)cc2)SC(=O)N1C(=O)NC1CCCCC1 |  | 81.4 µM (active) |
| CCOc1nc(NC)nc(NC(=O)NS(=O)(=O)c2ccccc2C(=O)OC)n1 | inactive |  |
